Measurements: PubChem BioAssay AID1224855 (National Center for Advancing Translational Sciences (NCATS), 2016)
Inconclusive results are not listed. Calls of active or inactive are those of the source. Calls come from the whole dose curve; as a rule, active = well fitted inhibition curve with a large enough effect; inconclusive = small, poorly fitted or top-dose-only effect; inactive = no such curve, though single readings can be large or run the other way.

Test: Confirmation assay for measurement of the activity of small molecule inhibitors on Zika virus induced Caspase-3 activity in human iPSC derived neural progenitor cells (hNPCs)
Details: hNPC ZIKV-induced caspase-3/7, Caspase-Glo luminescence, 6 h; series mostly up to 46.1 µM
Method in brief: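 Human iPSC-derived neural progenitor cells, 350 cells/well, pretreated 1 h with compounds, then Zika virus at 2 FFU/cell for 6 h at 37 C. Caspase-3/7 luminescence (Caspase-Glo) after 30 min RT; normalized to uninfected and infected wells.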

SMILES | Potency
CC(C(=O)O)c1ccc(-c2ccccc2)c(F)c1 (centres undefined) | inactive
CN(C)c1ccc(/C=C2\C(=O)Nc3ccccc32)cc1 | 7.74 µM (active)
COc1ccc(-c2coc3cc(O)ccc3c2=O)cc1 | 8.69 µM (active)
Clc1ccccc1-c1nc(-c2ccncc2)no1 | 4.35 µM (active)
Nc1ccc(O)c(C(=O)O)c1 | inactive
C[C@@H](N)c1ccc(C(=O)Nc2ccnc3[nH]ccc23)cc1 | inactive
Nc1ncnc2c1ncn2[C@@H]1O[C@@H](CO)[C@H](O)[C@H]1O | inactive
CC(=C(CCOC(=O)C(C)C)SSC(CCOC(=O)C(C)C)=C(C)N(C=O)Cc1cnc(C)nc1N)N(C=O)Cc1cnc(C)nc1N | inactive
CCCC(=O)OC[C@@H](OC(=O)CCC)[C@@H](OC(=O)CCC)[C@H](Cn1c2nc(=O)[nH]c(=O)c-2nc2cc(C)c(C)cc21)OC(=O)CCC | inactive
CC[C@]1(O)C[C@H]2CN(CCc3c([nH]c4ccccc34)[C@@](C(=O)OC)(c3cc4c(cc3OC)N(C=O)[C@H]3[C@@](O)(C(=O)OC)[C@H](OC(C)=O)[C@]5(CC)C=CCN6CC[C@]43[C@@H]65)C2)C1 | inactive
O=C(O)Cc1ccc(-c2ccccc2)cc1 | inactive
COc1cccc2c1C(=O)c1c(O)c3c(c(O)c1C2=O)C[C@@](O)(C(=O)CO)C[C@@H]3O[C@H]1C[C@H](N)[C@H](O[C@@H]2CCCCO2)[C@H](C)O1 | inactive
CN(C)CCCSc1ccccc1NC(=O)/C=C/c1ccccc1 | 17.3 µM (active)
CNC1[C@H](O)C(O[C@@H]2C(O)C(O[C@H]3O[C@H]([C@@H](C)NC)CC[C@H]3N)[C@@H](N)C[C@H]2N)OC[C@]1(C)O (some centres undefined) | inactive
COc1ccc(NC(=O)/C=C/c2ccc(Cl)cc2)cc1 | 2.45 µM (active)
Cc1cccc(C#Cc2ccccc2)n1 | 3.46 µM (active)
O=c1c(-c2ccc(O)cc2)coc2cc(O)ccc12 | 13.8 µM (active)

SMILES | Potency
CCCCCCCCCCCC(=O)[O][Sn]([CH2]CCC)([CH2]CCC)[O]C(=O)CCCCCCCCCCC | inactive
Cc1ccc(O)c(N=Nc2ccccc2)n1 | 1.23 µM (active)
CC(C(=O)O)c1ccc(C(=O)c2ccccc2)s1 (centres undefined) | 6.9 µM (active)
O=C(Nc1ccc(OC(F)(F)F)cc1)c1sccc1NCc1ccnc2ccccc12 | 6.15 µM (active)
C[C@@H](O[C@H]1OCCN(Cc2n[nH]c(=O)[nH]2)[C@@H]1c1ccc(F)cc1)c1cc(C(F)(F)F)cc(C(F)(F)F)c1 | inactive
O=C(Nc1ccc([N+](=O)[O-])cc1Cl)c1cc(Cl)ccc1O | 1.73 µM (active)
Cc1nc(-c2ccc(OCC(C)C)c(C#N)c2)sc1C(=O)O | 3.88 µM (active)
O=S(=O)(O)c1ccc2nc(-c3ccccc3)[nH]c2c1 | 1.23 µM (active)
CC(=O)Oc1ccccc1C(=O)Nc1ncc([N+](=O)[O-])s1 | 1 µM (active)
CO[C@H]1C(=O)[C@]2(C)[C@@H](OC)C[C@H]3OC[C@@]3(OC(C)=O)[C@H]2[C@H](OC(=O)c2ccccc2)[C@]2(O)C[C@H](OC(=O)[C@H](O)[C@@H](NC(=O)OC(C)(C)C)c3ccccc3)C(C)=C1C2(C)C | inactive
CN(C)c1cc(NC(=O)CNC(C)(C)C)c(O)c2c1C[C@@H]1C[C@H]3[C@H](N(C)C)C(=O)C(C(N)=O)=C(O)[C@@]3(O)C(=O)C1=C2O | inactive
CCC(C(=O)O)c1ccc(N2Cc3ccccc3C2=O)cc1 (centres undefined) | 5.48 µM (active)
O=C(/C=C/c1ccc(O)cc1)c1ccc(O)cc1O | 1.73 µM (active)
NC(=O)c1cccc2[nH]c(-c3ccc([C@H]4CCCN4)cc3F)nc12 | 13.8 µM (active)
CS(=O)(=O)c1ccc(-c2cn3ccccc3n2)cc1 | 3.88 µM (active)
CC(=NNC(=S)N1CCC1)c1ccccn1 | inactive
Cc1[nH]c(C=C2C(=O)Nc3ccccc32)c(C)c1CCC(=O)O | inactive
